Screening data from PubChem BioAssay.
TDP1 inh – qHTS Assay for Inhibitors of Tyrosyl-DNA Phosphodiesterase (TDP1) | Tyrosyl-DNA phosphodiesterase 1 (Homo sapiens), Q9NUW8 | recombinant TDP1, AlphaScreen DNA substrate cleavage | Potency, µM (doses to about 130 µM), for the others: top-dose activity change, negative = inhibition, usual class: inhibitors | actives 0.28% (n = 350,000); further: potency means the concentration at half of the fitted maximal effect; on the % scale 0 is the no-effect control and ±100 the full control effect; nearly all actives have a fitted effect of over 40% in size
Target sequence (Q9NUW8 whole entry, looked up): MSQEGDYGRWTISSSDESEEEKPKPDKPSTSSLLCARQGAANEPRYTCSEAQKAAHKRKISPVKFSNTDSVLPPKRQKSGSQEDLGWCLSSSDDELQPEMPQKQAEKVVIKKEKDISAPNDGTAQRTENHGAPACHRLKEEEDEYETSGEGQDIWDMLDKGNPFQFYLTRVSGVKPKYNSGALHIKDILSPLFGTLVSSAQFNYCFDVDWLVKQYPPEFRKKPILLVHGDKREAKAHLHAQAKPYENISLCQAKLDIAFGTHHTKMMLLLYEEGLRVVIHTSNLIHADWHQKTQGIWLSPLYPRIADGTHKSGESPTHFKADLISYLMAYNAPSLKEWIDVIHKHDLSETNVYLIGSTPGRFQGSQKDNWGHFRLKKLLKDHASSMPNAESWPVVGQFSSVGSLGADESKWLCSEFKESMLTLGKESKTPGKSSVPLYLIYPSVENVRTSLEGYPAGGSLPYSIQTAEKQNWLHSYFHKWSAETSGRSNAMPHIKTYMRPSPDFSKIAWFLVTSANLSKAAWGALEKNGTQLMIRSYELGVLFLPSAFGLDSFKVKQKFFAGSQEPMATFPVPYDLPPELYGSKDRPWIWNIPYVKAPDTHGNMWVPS
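Tdp1 1 nM final; 15 min RT w/ cpd; substrate 15 nM, 5 min; beads 10 ug/ml, 10 min; AlphaScreen read. Neg ctrl: no enzyme.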
HepG2 tox – qHTS for Inhibitors of TGF-b: Cytotox Counterscreen; actives 0.76% (n = 410,000); Potency, µM (highest dose often 46.1 µM), for inactives: at the highest dose activity change, negative = cytotoxicity, most hits filed as cytotoxic; AID 588856, 2011; HepG2 CAGA-GFP viability, ATP luminescence, 18 h; further: potency means the concentration at half of the fitted maximal effect
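CellTiter-Glo luminescence gave cytotoxicity after 18 hours at 37 degrees C. The cells were HepG2 CAGA-GFP in 1% FBS DMEM, stimulated with 500 pg/mL TGF-beta after compound addition. %Activity was normalised to no-cell wells (complete cell-killing) and DMSO (no toxicity), and curves were fitted and classified.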
TDP1 cell CPT – qHTS for Inhibitors of human tyrosyl-DNA phosphodiesterase 1 (TDP1): qHTS in cells in presence of CPT; chicken DT40 Tdp1-/-;hTDP1 cells + 20 nM CPT, ATP luminescence, 48 h; Potency, µM (doses to about 46.2 µM), inactives show at the top dose activity change, negative = growth inhibition, actives largely listed as inhibitors; actives 12% (n = 420,000); AID 686979, 2013; further: potency means the concentration at half of the fitted maximal effect; on the % scale 0 is the no-effect control and ±100 the full control effect; nearly all actives have a fitted effect of over 55% in size
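Cell growth measured by CellTiter-Glo luminescence after a minimum 48 h, 37 C compound exposure with 20 nM CPT in Tdp1-knockout DT40 cells stably expressing hTDP1, seeded 400/well; qHTS titration format.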
TGFb SMAD3 inh – qHTS for Inhibitors of TGF-b; Potency, µM (titrated, usually from 46.1 µM), for the others: at the top dose activity, negative = inhibition, usual class: inhibitors; HepG2 CAGA-GFP TGF-b/SMAD3 reporter, GFP fluorescence, 18 h; TGF-beta stimulated, 500 pg/mL final; actives 1.2% (n = 410,000); further: potency means the concentration at half of the fitted maximal effect; on the % scale 0 is the no-effect control and ±100 the full control effect; nearly all actives have a fitted effect of over 65% in size
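HEPG2 CAGA-GFP cells (1000/well, DMEM with 1% FBS) were pre-incubated 2 h at 37 degrees C, given compound by pin tool, then stimulated with TGF-beta at 500 pg/mL final for 18 h before per-cell GFP fluorescence imaging.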
DT40 TDP1 no CPT – qHTS for Inhibitors of human tyrosyl-DNA phosphodiesterase 1 (TDP1): qHTS in cells in absence of CPT | DT40 Tdp1-/- hTDP1 cells, no CPT, ATP luminescence, 48 h | Potency, µM (titrated, usually from 46.2 µM), without a hit: top-dose activity change, negative = growth inhibition, hits mostly inhibitors | actives 15% (n = 420,000) | AID 686978, 2013; further: potency means the concentration at half of the fitted maximal effect; on the % scale 0 is the no-effect control and ±100 the full control effect; nearly all actives have a fitted effect of over 55% in size
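Growth kinetics read by CellTiter-Glo luminescence after ≥48 hr at 37 °C. Cells: DT40 Tdp1-/- stably carrying human TDP1, 400 per well, compound exposure in the absence of CPT (DMSO vehicle).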
IL-1B inflam inh – qHTS for Inhibitors of Inflammasome Signaling: IL-1-beta AlphaLISA Primary Screen; THP-1 LPS/ATP IL-1B secretion, AlphaLISA, 16 h; active compounds read low; activity change, % at 57.5 µM; actives 4.7% (n = 360,000); AID 743279, 2014; in the data active means activity change below about -50%; inconclusive means mostly about -30% to -49%; further: on the % scale 0 is the no-effect control and ±100 the full control effect
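THP-1 cells pretreated 1 hr with compounds (up to 57.5 uM final), then stimulated with LPS (250 ng/mL final) plus ATP (1.25 mM final); secreted IL-1B measured by AlphaLISA after 16 hr, decreased signal indicating inhibition.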
* marks the source's active call; other numbers are inactive results; ? = inconclusive; / = no result shown; [ ] = remark or other dose. Sampled rows, rich in hits. Any-hit rate of the full collection: about 18%. Unless noted, the call rests on the fitted dose curve; in most records, active means well fitted curve in the direction sought with a large enough effect; inconclusive means small, poorly fitted or top-dose-only effect, or another doubt; inactive means no such curve, though single readings can be large; an effect the other way counts as inactive or inconclusive.

SMILES	TDP1 inh	HepG2 tox	TDP1 cell CPT	TGFb SMAD3 inh	DT40 TDP1 no CPT	IL-1B inflam inh
N#Cc1ccc(C(=O)Nc2ccc3c(c2)N(C2CCCC2)C(=O)c2ccccc2S3)cc1	6.4%	-7.6%	23.1µM*	5.62µM*	18.4µM*	/
Cc1cccc(Nc2nc(N3CCCC3)nc(N3CCCC3)n2)c1	-0.7%	-11.4%	?	-0.3%	-29.7%	-26.3
COc1ccc(N2CCN(C(=O)COc3ccccc3C#N)CC2)cc1	4.9%	-6.1%	-1.9%	-1.7%	-3.0%	/
CN1C(C(=O)c2ccccc2)=C(OC(=O)c2ccc(Br)cc2)c2ccccc2S1(=O)=O	3.2%	-55.0%	?	?	20.6µM*	/
CC(C)[C@H](NC(=O)c1ccccc1)C(=O)OCC(=O)Nc1sccc1C(N)=O	-8.5%	-0.5%	-13.3%	-25.6%	?	32.0
COCCNc1nc2cc(-c3cccc(C(F)(F)F)c3)sc2c(=O)n1C	/	-3.6%	?	-4.0%	-21.6%	72.1
CC1CCN(c2nc3ccccc3nc2C(C#N)C(=O)OC2CCCCC2)CC1 (stereo unspecified)	2.1%	3.4%	16.4µM*	8.2%	?	-3.5
CO[C@H]1COC(=O)C/C=C\[C@@H](C)COC(=O)[C@@H](C)NC(=O)C/C=C\[C@@H]1C	6.9%[21 µM]	/	/	/	/	/
COc1ccc(-c2cc(C(F)(F)F)nc(N3CCCCCC3)n2)cc1	-5.7%	-34.1%	-10.2%	-2.0%	-19.9%	23.9
Cc1cc(C)c(NC(=O)CSc2nnc(CNC(=O)c3ccco3)o2)c(C)c1	-0.1%	-2.2%	-3.1%	6.7%	14.6%	-7.8
CC(C)[C@H](NC(=O)c1nn(Cc2ccccc2)c(=O)c2ccccc12)C(=O)O	3.7%[0.0935 µM]	6.7%	12.3%	-5.7%	-4.1%	20.7
CCN(CC)S(=O)(=O)c1cccc(C(=O)Nc2ccccc2C(=O)Nc2ccc(Cl)cc2)c1	-4.7%	-20.4%	?	-20.0%	18.4µM*	/
COCCNC(=O)C(c1ccc(F)cc1)N(C(=O)CCC(=O)Nc1ccccn1)c1cccc(C)c1 (stereo unspecified)	10.5%	-128.2%	0.0%	2.9%	11.1%	-5.1
COc1ccc(-c2cc(C(=O)N3CCCCC3)c3ccccc3n2)cc1OC	0.4%	-7.7%	?	-10.6%	-50.0%	-69.3*
CCCCc1cc(=O)oc2c(C)c(OCC(=O)N3CCC(C(=O)O)(c4ccccc4)CC3)ccc12	/	-5.5%	18.0%	2.3%	-22.8%	3.6
CC1CC(C)CN(S(=O)(=O)c2ccccc2[N+](=O)[O-])C1 (stereo unspecified)	3.4%	1.1%	13µM*	-17.8%	13µM*	-12.5
Cc1nn(C(=O)c2ccccc2F)c(C)c1S(=O)(=O)N1CCOCC1	6.5%	-1.8%	-4.0%	29.7%	-3.1%	/
Cc1cc(/C=C2\Sc3ccccc3N2C)cc(C)[n+]1CC1CCCO1 (stereo unspecified)	0.0%	-17.1%	0.0082µM*	30.7%	0.0259µM*	-101.5*
CCn1c2c(c(=O)n3ncc(C(=O)Nc4ccc(Cl)cc4C)c13)CN(Cc1ccc(OC)cc1)CC2	5.3%	-9.2%	?	?	?	/
Cc1ccc(S(=O)(=O)N(C)CC(=O)Nc2nnc(CC(C)C)s2)cc1	1.4%	-13.3%	-29.2%	-1.3%	5.4%	38.5
